± gives the standard deviation of the averaged measurements.
The compounds below were run on SUM149 (assay: percent difference in area under dose-response curve of relative cell number, RPMI vs HPLM; higher = drug relatively more effective in HPLM than RPMI (negative = less effective in HPLM)). Details: treatment time: 72 h; dose range: 10-point, 1 nM to 20 µM; media compared: RPMI vs HPLM.
Experimental: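 SUM149 triple-negative breast cancer cells, 500 cells/well in 384-well plates, were grown in RPMI or human plasma-like medium (HPLM) with 5% dialyzed FBS. They were pin-transferred with an anticancer plus metabolic-inhibitor library in 10-point dose series (20 µM to 1 nM). After 72 h, cells were fixed, stained with bisbenzimide and counted by Acumen plate cytometry. The AUC of relative survival vs dose was computed per medium, and the percent difference in AUC between RPMI and HPLM is reported.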

In order of rising “percent difference in area under dose-response curve” value:
1. CC(C)[C@]12O[C@H]1[C@@H]1O[C@]13[C@]1(O[C@H]1C[C@H]1C4=C(CC[C@@]13C)C(=O)OC4)[C@@H]2O [Triptolide]  -67%
2. C/C(=C\c1csc(C)n1)[C@@H]1C[C@@H]2O[C@]2(C)CCC[C@H](C)[C@H](O)[C@@H](C)C(=O)C(C)(C)[C@@H](O)CC(=O)O1 [Epothilone_B]  -49.1%
3. c1ccc2c(c1)[I+]c1ccccc1-2 [Diphenyleneiodonium_chloride]  -42%
4. CC[C@@H]1/C=C/C=C/C[C@H](C)[C@H](O)[C@](C)(O)C(=O)[C@H](C)[C@@H](O)[C@H](C)C(=O)[C@H](C)[C@@H](O)[C@H](C)/C=C/C(=O)O[C@H]2[C@@H](C)[C@@H](CC1)O[C@@]1(CC[C@@H](C)[C@@H](C[C@H](C)O)O1)[C@@H]2C [Oligomycin_A]  -41%
5. C/C(=C\c1csc(C)n1)[C@@H]1C[C@@H]2O[C@@H]2CCC[C@H](C)[C@H](O)[C@@H](C)C(=O)C(C)(C)[C@@H](O)CC(=O)O1 [Epothilone_A]  -32.6%
6. C/C=C(/C)C(=O)O[C@H]1C(C)=C2[C@H]([C@@H]1OC(=O)CCCCCCC)[C@@](C)(OC(C)=O)C[C@H](OC(=O)CCC)[C@@]1(O)[C@H]2OC(=O)[C@@]1(C)O [Thapsigargin]  -31.9%
7. N#Cc1cn([C@@H]2O[C@H](CO)[C@@H](O)[C@H]2O)c2ncnc(N)c12 [Toyocamycin]  -27.1%
8. Cc1sc2c(c1C)C(c1ccc(Cl)cc1)=N[C@@H](CC(N)=O)c1nnc(C)n1-2  -25.8%
9. C=C(C)[C@H]1Cc2c(ccc3c2O[C@@H]2COc4cc(OC)c(OC)cc4[C@@H]2C3=O)O1 [Rotenone]  -23%
10. [N-]=[N+]=CC(=O)OC[C@H](N)C(=O)O [Azaserine]  -16.2%
11. CC(=O)c1c(O)c(C)c(O)c(Cc2c(O)c3c(c(C(=O)/C=C/c4ccccc4)c2O)OC(C)(C)C=C3)c1O [Rottlerin]  -6.49%
12. CC(=O)N[C@H]1[C@@H](O[C@@H]2O[C@H](CC(O)[C@H]3O[C@@H](n4ccc(=O)[nH]c4=O)[C@H](O)[C@@H]3O)[C@H](O)[C@H](O)[C@H]2NC(=O)/C=C/CC(C)C)O[C@H](CO)[C@@H](N)[C@@H]1O (some centres undefined) [Tunicamycin]  -6.39%
13. CCCCCC[C@H]1C(=O)O[C@H](C)[C@H](NC(=O)c2cccc(NC=O)c2O)C(=O)O[C@@H](C)[C@@H]1OC(=O)CC(C)C [Antimycin_A]  -6.05%
14. Cc1cc2c(C(C)C)c(O)c(O)c(C=O)c2c(O)c1-c1c(C)cc2c(C(C)C)c(O)c(O)c(C=O)c2c1O [Gossypol]  -5.85 ± 4.1%
15. S=C=NCCc1ccccc1  -5.8%
16. O=C(O)CCCc1ccc(N(CCCl)CCCl)cc1 [Chloroambucil]  -5.32%
17. Cn1c(CCCC(=O)O)nc2cc(N(CCCl)CCCl)ccc21 [Bendamustine_HCL]  -4.52%
18. C[S+]([O-])CCCCN=C=S (centres undefined) [Sulforaphane]  -4.37%
19. CC1=CC(=O)c2c(O)cccc2C1=O [Plumbagin]  -4.04%
20. NC(=O)c1ccc(N)nc1 [6_Aminonicotinamide]  -3.77%
21. CCOc1ccccc1-n1c(C(C)N2CCN(C(=O)COc3ccc(Cl)cc3)CC2)nc2ccccc2c1=O (centres undefined) [Erastin]  -2.91%
22. Oc1cc(Cl)ccc1Oc1ccc(Cl)cc1Cl [Triclosan]  2.04%
23. O=S(=O)(CC1CS1)c1ccc(Oc2ccccc2)cc1 (centres undefined)  4.58%
24. O=C1CSC(c2ccccc2Cl)c2cc(Cl)ccc2N1 (centres undefined)  4.73%

— the supplement of paper PMC11383364
